Data on eight compounds can be found in PubChem BioAssay (Tox21).

Test [1] in a line: qHTS assay to test for compound auto fluorescence at 535 nm (green) in HEK293 cells (AID 720680). A general note: qHTS replaces the single test concentration by a dilution series.
Test [2] can be described thus: qHTS assay to test for compound auto fluorescence at 460 nm (blue) in HEK293 cell free culture (AID 720681). The gist of the method: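 Compounds were added to cell-free DMEM with 10% FBS and fluorescence read directly. The blue channel used 405 nm excitation and 460 nm emission, with triamterene as the reference fluorophore.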
A short description of test [3]: qHTS assay to test for compound auto fluorescence at 535 nm (green) in HEK293 cell free culture (AID 720682). The gist of the method:
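Compounds were pin-transferred into cell-free DMEM with 10% FBS, and green fluorescence was read at excitation 485 nm and emission 535 nm. Intensities were expressed as fluorescein-equivalent values.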

The nature of test [4]: qHTS assay to test for compound auto fluorescence at 590 nm (red) in HEK293 cell free culture (AID 720683). In outline: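 Cell-free wells of DMEM with 10% FBS received compound, and intrinsic fluorescence was read at excitation/emission 540/590 nm. Values expressed as equivalence to Rose Bengal sodium.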
The nature of test [5]: qHTS assay to test for compound auto fluorescence at 590 nm (red) in HepG2 cell free culture (AID 720684). In outline: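 Rose Bengal sodium served as the reference for red signal. Test compounds were dispensed into serum-containing MEM (10% FBS) without cells, and plates were read at 540/590 nm.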
The nature of test [6]: qHTS assay to test for compound auto fluorescence at 460 nm (blue) in HepG2 cell free culture (AID 720685). The gist of the method: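 Cell-free plates of MEM plus 10% FBS received 23 nL compound or DMSO vehicle; blue-channel (405/460 nm) intensity scored against triamterene as reference fluorophore.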
Test [7] in a line: qHTS assay to test for compound auto fluorescence at 535 nm (green) in HepG2 cell free culture (AID 720686).
The nature of test [8]: qHTS assay to test for compound auto fluorescence at 460 nm (blue) in HepG2 cells (AID 720687). In outline:
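HepG2 cells in MEM with 10% FBS, attached overnight at 37 C, were exposed to compound or DMSO for 1 hr at 37 C, 5% CO2. Blue fluorescence was read at 405/460 nm, with triamterene as reference fluorophore.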

Test [9] has as its target Glucocorticoid receptor (Homo sapiens) (UniProt P04150). Kind of test: qHTS assay to identify small molecule agonists of the glucocorticoid receptor (GR) signaling pathway (AID 720691; active means well fitted activation curve with a large enough effect in the signal ratio in the repeat runs, not every such curve was filed as active; the % refers to the signal ratio; further: potency means the concentration at half of the fitted maximal effect). In outline: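 Compounds in DMSO, alongside positive controls, were added to GR-bla HeLa reporter cells and incubated 18 h at 37 C; GRE-driven beta-lactamase was detected by fluorescence after 2 h with FRET substrate at room temperature.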

The nature of test [10]: qHTS assay to identify small molecule antagonists of the glucocorticoid receptor (GR) signaling pathway - cell viability counter screen (AID 720693). Further: nearly all actives have a fitted effect of over 55% in size.
Test [11] in a line: qHTS assay for identifying genotoxic compounds that show differential cytotoxicity against isogenic chicken DT40 cell lines with known DNA damage response pathways - Rev3 mutant cell line (AID 743014). Further: nearly all actives have a fitted effect of over 55% in size. Further: potency means the concentration at half of the fitted maximal effect.
A short description of test [12]: qHTS assay for identifying genotoxic compounds that show differential cytotoxicity against isogenic chicken DT40 cell lines with known DNA damage response pathways - Rad54/Ku70 mutant cell line (AID 743015). Further: nearly all actives have a fitted effect of over 60% in size. Further: potency means the concentration at half of the fitted maximal effect.
The nature of test [13]: qHTS assay to identify small molecule antagonists of the androgen receptor (AR) signaling pathway - cell viability counter screen (AID 743033; further: nearly all actives have a fitted effect of over 45% in size).
The nature of test [14]: qHTS assay to identify small molecule antagonists of the androgen receptor (AR) signaling pathway using the MDA cell line - cell viability counter screen (AID 743041; further: nearly all actives have a fitted effect of over 45% in size). In outline: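 Cytotoxicity counter screen: MDA-kb2 AR-luc cells, compound + R1881, 16 h, 37C, 0% CO2; CellTiter-Fluor added at 15.5 h, fluorescence read after 30 min.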
Test [15] in a line: qHTS assay for identifying genotoxic compounds that show differential cytotoxicity against isogenic chicken DT40 cell lines with known DNA damage response pathways - wild type cell line (AID 743012). Further: nearly all actives have a fitted effect of over 60% in size. Further: potency means the concentration at half of the fitted maximal effect. In outline:
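Viability of DNA repair-proficient chicken DT40 cells was assessed by CellTiter-Glo luminescence following 40 h compound exposure at 37 C/5% CO2.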

Test [16] deals with Androgen receptor (Homo sapiens) (UniProt P10275). Nature of the test: qHTS assay to identify small molecule agonists of the androgen receptor (AR) signaling pathway (AID 743036; active means well fitted activation curve with a large enough effect in the signal ratio in the repeat runs, with a control signal flat, not every such curve was filed as active; the % refers to the signal ratio). The gist of the method:
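Activation was read as beta-lactamase FRET signal from LiveBLAzer B/G substrate, added for 2 h at room temperature. Before that, GeneBLAzer AR-UAS-bla GripTite (HEK293) cells had 16 h compound exposure at 37C.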

Test [17] shares this target. Kind of test: qHTS assay to identify small molecule agonists of the androgen receptor (AR) signaling pathway using the MDA cell line (AID 743040; further: nearly all actives have a fitted effect of over 20% in size). In outline:
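Luciferase read-out, ONE-Glo, 30 min RT. Cells: MDA-kb2 AR-luc, MMTV promoter with AR and GR response elements. Compound exposure 16 h, 37C, 0% CO2, after 5 h pre-incubation. qHTS agonist mode.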

For test [18] the target is unchanged. Nature of the test: qHTS assay to identify small molecule antagonists of the androgen receptor (AR) signaling pathway using the MDA cell line (AID 743042; further: nearly all actives have a fitted effect of over 55% in size). The gist of the method: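 MDA-kb2 breast carcinoma cells carrying MMTV-luciferase (AR/GR responsive) were co-treated with compounds and the agonist R1881 for 16 h at 37C. Inhibition read as ONE-Glo luminescence; CellTiter-Fluor fluorescence measured in parallel for cytotoxicity.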

Test [19] has the same target. Kind of test: qHTS assay to identify small molecule antagonists of the androgen receptor (AR) signaling pathway (AID 743035; active means well fitted inhibition curve with a large enough effect in the signal ratio in the repeat runs, not every such curve was filed as active; the % refers to the signal ratio). The gist of the method: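 Reporter HEK293 cells were exposed to compounds and R1881 overnight (16 h, 37C); beta-lactamase activity was then quantified by FRET fluorescence.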

Molecules are shown by their SMILES. Values joined by “and” are separate entries in the source; they are usually repeats but may differ in a detail not shown here. Equal entries are not always repeated. Unmarked numbers belong to inactive results. Results filed as inconclusive are left out. Active and inactive are the calls of the source. Unless noted, the call rests on the fitted dose curve; in most records, active means well fitted curve in the direction sought with a large enough effect in the repeat runs; inconclusive means weak or mixed curves; inactive means no such curve, though single readings can be large; an effect the other way counts as inactive or inconclusive.

Chain of Androgen receptor (Homo sapiens) (P10275 whole entry, looked up): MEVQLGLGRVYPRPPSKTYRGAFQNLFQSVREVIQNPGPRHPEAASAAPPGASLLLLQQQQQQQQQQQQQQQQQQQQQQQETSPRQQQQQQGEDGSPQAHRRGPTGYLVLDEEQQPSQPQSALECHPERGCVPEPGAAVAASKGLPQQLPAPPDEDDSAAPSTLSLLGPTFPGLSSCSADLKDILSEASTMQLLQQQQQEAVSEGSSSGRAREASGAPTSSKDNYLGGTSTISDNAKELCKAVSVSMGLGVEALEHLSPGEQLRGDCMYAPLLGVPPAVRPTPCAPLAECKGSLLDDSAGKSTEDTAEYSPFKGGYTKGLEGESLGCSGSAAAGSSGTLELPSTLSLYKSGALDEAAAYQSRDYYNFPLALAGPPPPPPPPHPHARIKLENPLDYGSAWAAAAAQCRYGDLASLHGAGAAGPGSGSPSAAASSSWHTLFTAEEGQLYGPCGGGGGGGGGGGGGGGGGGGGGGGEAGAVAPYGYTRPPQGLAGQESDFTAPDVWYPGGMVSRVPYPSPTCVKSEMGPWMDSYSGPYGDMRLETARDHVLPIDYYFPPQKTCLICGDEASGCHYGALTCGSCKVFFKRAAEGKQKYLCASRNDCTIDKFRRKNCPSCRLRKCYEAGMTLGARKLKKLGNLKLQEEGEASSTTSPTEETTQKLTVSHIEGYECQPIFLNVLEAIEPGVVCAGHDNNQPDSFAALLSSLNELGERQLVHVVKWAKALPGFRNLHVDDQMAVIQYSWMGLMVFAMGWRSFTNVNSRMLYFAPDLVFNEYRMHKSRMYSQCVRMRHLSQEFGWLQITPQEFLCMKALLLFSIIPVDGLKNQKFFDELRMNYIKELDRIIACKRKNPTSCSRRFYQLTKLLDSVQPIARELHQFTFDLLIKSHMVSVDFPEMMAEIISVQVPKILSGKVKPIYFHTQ
Chain of Glucocorticoid receptor (Homo sapiens) (P04150 whole entry, looked up): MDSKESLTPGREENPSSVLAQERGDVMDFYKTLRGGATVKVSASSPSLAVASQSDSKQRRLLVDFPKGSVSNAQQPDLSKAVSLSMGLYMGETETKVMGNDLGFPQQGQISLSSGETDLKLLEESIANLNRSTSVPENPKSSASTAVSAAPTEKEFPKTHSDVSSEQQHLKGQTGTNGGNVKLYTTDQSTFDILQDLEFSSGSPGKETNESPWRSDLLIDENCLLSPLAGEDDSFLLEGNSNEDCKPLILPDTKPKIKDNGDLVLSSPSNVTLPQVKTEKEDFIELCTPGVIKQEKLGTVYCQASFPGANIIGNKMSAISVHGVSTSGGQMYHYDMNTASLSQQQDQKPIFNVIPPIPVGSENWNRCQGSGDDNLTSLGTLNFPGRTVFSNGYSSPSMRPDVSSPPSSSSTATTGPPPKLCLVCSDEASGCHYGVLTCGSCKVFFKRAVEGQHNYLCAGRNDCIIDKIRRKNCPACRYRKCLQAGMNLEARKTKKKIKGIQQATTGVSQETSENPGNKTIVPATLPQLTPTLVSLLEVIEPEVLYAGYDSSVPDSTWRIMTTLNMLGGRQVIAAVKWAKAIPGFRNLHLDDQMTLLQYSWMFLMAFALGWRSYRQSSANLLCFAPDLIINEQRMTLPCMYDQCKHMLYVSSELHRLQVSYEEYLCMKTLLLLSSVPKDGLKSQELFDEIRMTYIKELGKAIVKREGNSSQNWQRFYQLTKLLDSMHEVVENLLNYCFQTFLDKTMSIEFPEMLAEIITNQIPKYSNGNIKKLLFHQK

In the case of `CCOC(=O)OC(C)OC1=C(C(=O)Nc2ccccn2)N(C)S(=O)(=O)c2ccccc21` (stereo not given), the call in test [1], in test [2], in [3], in test [4], in [5] and in test [6] was inactive. The compound was classed as inactive in test [7], in test [8], in [10] and in test [13]. For the same compound, the results for the Potency in [9], in [11] and in test [12] were 5350 nM (active), 1.5 µM (active) and 944 nM (active), respectively. Moreover, the Potency result in test [14] was “inactive”.
As for `CNC(=O)Nc1ccc(Cl)c(Cl)c1`, the compound was called inactive in test [1], in [2], in [3], in test [4], in test [5] and in [6]. In addition, the result in [7], in test [8], in [10], in test [13], in test [16] and in test [18] was inactive. Moreover, the Potency entry in test [9], in [15], in test [17] and in test [14] was “inactive” throughout.
Turning to `CC(C)[C@H]1CC[C@@H](C)CC1=O`, the result in [1], in [2], in [3], in test [4], in [5] and in [6] was inactive. Also, the compound was classed as inactive in test [7], in test [8], in [10] and in test [13]. Further, the Potency entry in test [15], in test [11], in [12] and in test [14] was “inactive” throughout.
Take `Cc1nc2ccc(CN(C)c3ccc(C(=O)N[C@@H](CCC(=O)O)C(=O)O)s3)cc2c(=O)[nH]1`: the call in [1], in test [2], in test [3], in test [4], in [5] and in test [6] was inactive. Besides, the compound was classed as inactive in test [7], in test [8], in test [10], in [13], in test [16] and in test [18]. Further, the Potency in [11] was 2.7 nM (active) and 5.3 nM (active); in [12] it was 2.1 nM (active) and 4.2 nM (active). Besides, the Potency result in [19], in test [17] and in test [14] was “inactive” in each case.
In the case of `CCCn1cc[n+](C)c1C`, the compound was called inactive in [1], in test [2], in test [3], in test [4], in test [5] and in test [6]. The compound was called inactive in [7], in [8], in test [10] and in test [13]. Also, the Potency result in [15], in test [11], in [12] and in test [14] was “inactive” throughout.
As to `C=C[Si](OC(C)=O)(OC(C)=O)OC(C)=O`, the outcome in [1], in test [2], in test [3], in [4], in test [5] and in [6] was inactive. In addition, the outcome in test [7], in test [8], in test [10], in test [13], in test [16] and in test [18] was inactive. The Potency result in test [9], in test [19], in [17] and in test [14] was “inactive” in each case. Further, the Potency in [11] is 61.1 µM (active).
On to `CCCCCCCCCCOc1cc2c(=O)c(C(=O)OCC)c[nH]c2cc1OCC`, for which the result in [1], in [2], in test [3], in test [4], in test [5] and in test [6] was inactive. Besides, the compound was classed as inactive in [7], in test [8], in test [10] and in [13]. For the same compound, the Potency entry in [11], in test [12] and in test [14] was “inactive” in each case.
For the compound `Nc1ccn([C@@H]2O[C@H](CO)[C@@H](O)[C@@H]2O)c(=O)n1`, the compound was called inactive in [1], in test [2], in [3], in [4], in [5] and in [6]. The outcome in [7], in [8], in test [10] and in [13] was inactive. For the same compound, the Potency entry in [9] and in test [14] was “inactive” in each case. Also, the results for the Potency in test [15], in [11] and in test [12] were 61.1 nM (active), 0.0433 µM (active) and 43.3 nM (active), respectively.
